From article PMC12136788
In all, about 24,000 sequences were measured (“enrichment r”: median about 0.99, highest 2% from about 3.7 on). The sample holds the highest values, similar sequences and a random draw of the others, so the mix is not that of the screen.

B1: chr7:75932113:75932114:+_ENSG00000106211_ENST00000248553|hu_hu|hu_hu_hu_mus_False|8_18 (ssRNA)
RNA: GGGAGUUCUACAGUCCGACGAUCCUGCGACCACUCAUCGGGCAACCGGGGCACCCCGAAAGCUUGAUCGAAGAGGCGGCUGUGUGCAGGGUACCAGUCCCGGAAUGGUUCCCAGCUGCCCCGCAGGAGCGAGAAGGAGGGCACCAACAGAGGAUUGAGCAUCA
B2: 171752885_171753005_485_CDS_ENSG00000010165_ENST00000361735|human|control|control (ssRNA)
RNA: GGGAGUUCUACAGUCCGACGAUCGGUGGCAUUACAUUCCUUCAUUUGCUUGAUGACAACCUCACUGAUGUCGAUGUUCACUAUAUCCCGAUAGCCCACAUCAUACAGUUGCUCACUCAGUUCUGAGUUGCCACACCCAAUCACCAACAGAGGAUUGAGCAUCA
B3: 59346998_59352246_650_CDS_ENSG00000215114_ENST00000399598|human|control|control (ssRNA)
RNA: GGGAGUUCUACAGUCCGACGAUCAUCCAAAUUCACUUGGCCACCAUGAACAAGGCGCUGAAGCUCCAGGGGAAUCUCUCCUCUCUUAACAGACUCCAGAAAUUGAGCAUUUGUUGGUUCAUUGUAAGGUCUCAAUUCUCCAUCCAACAGAGGAUUGAGCAUCA
B4: 244175_244709_261_3pUTR_ENSG00000185627_ENST00000382671|human|control|control (ssRNA)
RNA: GGGAGUUCUACAGUCCGACGAUCUUACACAGGAUCACUGCCUCAUCACUACUUUUCACCUUCUCACGAGUCUUUUCCAGAAAAGUAAGAGCCACAUUAGGAUCAGUCAUCUGUCUAACUACAUGAAGAAUGAUUUCCACGAGGCAACAGAGGAUUGAGCAUCA
B5: chr5:176910979:176910980:-_ENSG00000196923_ENST00000355841|hu_hu|FALSE|FALSE (ssRNA)
RNA: GGGAGUUCUACAGUCCGACGAUCCCCAGCGUCGAUCUUGAAGUCACAGCCAUGGCAUUUCGUGCCAAACAUCUUCUCAUAGUCUCGCUCGCAAUAGGGCACGCCCUCCUCCAUGUAGAAGGCCCUGUUCCGGAUGGGCGUCUUCAACAGAGGAUUGAGCAUCA
B6: 118753231_118753351_2268_3pUTR_ENSG00000125354_ENST00000354416|human|control|control (ssRNA)
RNA: GGGAGUUCUACAGUCCGACGAUCUGAAAUACCUCACAAGAAGAAUUCGGUAAGGCUAUCAUUCAAGACUCUAGGCUGGUAAUAAUAUUCAGGUUUAUUCUCCCUUUUGCAUCUGUGGGAUACCCAGAGUUAGAGAGAGGGGAACAACAGAGGAUUGAGCAUCA
B7: chr17:64801638:64801639:+_ENSG00000154229_ENST00000413366|hu_hu|motif|central (ssRNA)
RNA: GGGAGUUCUACAGUCCGACGAUCAUCAAAUACAUAUAUAUACACACACAUAUGUAGUAAGAGCCUAAUCUAUCACGUAAACGGGCCAUUCAUUUUUGAAAUUUUAUCUACAUUUAAAAAGUAAUCUAUCUGAUACAGUGCCCACAACAGAGGAUUGAGCAUCA
B8: 16459948_16460068_3699_3pUTR_ENSMUSG00000024639_ENSMUST00000025541|mouse|control|control (ssRNA)
RNA: GGGAGUUCUACAGUCCGACGAUCAUCCCUAGUCAGAAAUAAACUGACAAAUUUACAUUCUCCUCUCUUAAAAAAGUAAAUAAAAUAACAUUAUUCAAAAUGUGAAUUAGCUAUAAGACAUACAAUUACAUAGAUACAUAUCAACAACAGAGGAUUGAGCAUCA
B9: chr5:151611259:151611260:+_ENSMUSG00000034021_ENSMUST00000016569|mus_mus|FALSE|FALSE (ssRNA)
RNA: GGGAGUUCUACAGUCCGACGAUCGCAUUUCUGAACAUAAUGUUCAAGAAGUAAUAUCUAUACACAAUAACAUUCUAGACUAUUAAAAGCCCAUUCAAAUUACAGAAUUUUAUUGAUACAGUAGAUUAAUAUAAACUGAAAAAACAACAGAGGAUUGAGCAUCA
B10: 66017293_66045708_550_CDS_ENSMUSG00000056515_ENSMUST00000070673|mouse|control|control (ssRNA)
RNA: GGGAGUUCUACAGUCCGACGAUCAGCGUCCUUCAGGGGCACCUCCCUAAUAUCAGAGAGGUCACACUUGUUCCCAGCAAUCGCCAUCACAAUGUUUUCUGGGCCGUGCUCCUUCAGCUCCUUGACCCAUUUUUUCAAGGUAUGCAACAGAGGAUUGAGCAUCA
B11: 8158834_8158954_592_CDS_ENSG00000178921_ENST00000314666|human|control|control (ssRNA)
RNA: GGGAGUUCUACAGUCCGACGAUCAGGGCCAUUGAGGGGUUCCGGCAUGCUCUCAGGGGAGAAACUCUGGAUGGGAUGGGGGAAGUGCUGCUCUGUCAUCCGGUCGUGCAGGGUAGCCAGAGCAAUGGCUUCCACCUCAGCUGACAACAGAGGAUUGAGCAUCA
B12: chr6:41757443:41757444:+_ENSG00000214736_ENST00000398881|hu_mus|hu_hu_hu_mus_False|18_108 (ssRNA)
RNA: GGGAGUUCUACAGUCCGACGAUCGAACUGUCUGCUGGCAACAUCUCAGCCGACACUGGGGGAUGGGGGGGCAGUGGGGGGGGGUUCAGGCAAGGAGAGGGAGUCAACUUCAGCUGCUCAAACUUCAGGAUCUUGUGGUCACAGCAACAGAGGAUUGAGCAUCA
B13: chr6:41757443:41757444:+_ENSG00000214736_ENST00000398881|hu_mus|hu_hu_hu_mus_False|58_108 (ssRNA)
RNA: GGGAGUUCUACAGUCCGACGAUCGAACUGUCUGCUGGCAACAUCUCAGCCGACACUGGGGGAUGGGGGGGCAGUGGGAAACUAGGCAGGCAAGGAGAGGGAGUCAACUUCAGCUGCCACUCAGGUAGGAUCUUGUGGUCACAGCAACAGAGGAUUGAGCAUCA
B14: 31370942_31371062_1482_CDS_ENSMUSG00000006307_ENSMUST00000006470|mouse|control|control (ssRNA)
RNA: GGGAGUUCUACAGUCCGACGAUCUCCUGUGGUGGUGCUAGGGUUUGGAGUGGGAGAAAGGGUGCCCUCUGGUCCUGACCGAGCAGCUUCCCUCUCUGCCCGCUGGCUAGGAGUCAGGGGAGGCCUGCCCCUCUUCCUAGAGCACAACAGAGGAUUGAGCAUCA
B15: 53358179_53360397_419_3pUTR_ENSMUSG00000033054_ENSMUST00000035850|mouse|control|control (ssRNA)
RNA: GGGAGUUCUACAGUCCGACGAUCCAUCGCUGCCGCUUGAUUUCUGCAAUUCCAUUUCUCGUUCGAGCUCUCUGAUGGGCAGCAAACCCUGGAGAACUGUGCAUGCUCCUGAUCUGAGAGAGUGUGUGGUCUAGCUUCUUCCAUCAACAGAGGAUUGAGCAUCA
B16: 25965218_25965338_4171_CDS_ENSG00000143970_ENST00000336112|human|control|control (ssRNA)
RNA: GGGAGUUCUACAGUCCGACGAUCGCCUCUAUAGCUUGGCCCUAUCUGGGUGGGGCUUCCAUACAACUUCGGGGUUUGCAGGGGUGGAAGGAGUAGGGGCUGGUGGGUGGGGCUGUCUGCAGGCAGAGGAAGAACAGUAGAACUCAACAGAGGAUUGAGCAUCA
B17: chr2:27806210:27806211:+_ENSMUSG00000026837_ENSMUST00000028280|mus_hu|FALSE|FALSE (ssRNA)
RNA: GGGAGUUCUACAGUCCGACGAUCUGUGGUUUCUUUGGCAGCUUCCACGGGCUUCUUGCUGGGGGUGGGCUCCUUCCCUAGGUCUUCGGGGUCUUCGUAGUAGGGGUAUUCGUAGUAAUAGGUCUCACCCUCGCCGUCUCCUUCCAACAGAGGAUUGAGCAUCA
B18: chr6:41757443:41757444:+_ENSG00000214736_ENST00000398881|hu_mus|hu_hu_hu_mus_False|8_108 (ssRNA)
RNA: GGGAGUUCUACAGUCCGACGAUCGAACUGUCUGCUGGCAACAUCUCAGCCGACACUGGGGGAUGGGGGGGCAGUGGGGGGGGGUUCAGGCAAGGAGAGGGAGUCAACUUCAGCUGCCACUCAGGUAGCUGCCAUCAGUCACAGCAACAGAGGAUUGAGCAUCA
B19: chr6:43255143:43255144:+_ENSG00000146216_ENST00000259750|hu_hu|FALSE|FALSE (ssRNA)
RNA: GGGAGUUCUACAGUCCGACGAUCCUCAGGCCCCCUUCUUCCUCCCAGCUCCAAACCAGGGUGUUGUUGGUCCUGGGGCAGAGGUGAGGCUGGGGGCCCUACAUUCACGGUUCGGUUGGUGGCAAGGAGCAGGCCCAGGGCCUGCAACAGAGGAUUGAGCAUCA
B20: chr5:138654669:138654670:+_ENSG00000015479_ENST00000502499|hu_hu|motif|central (ssRNA)
RNA: GGGAGUUCUACAGUCCGACGAUCUUUCUUUAUUCUUUUAUACUUCUGGGAUAAAUGAACUCUCACUGGCUUGCCAAAUACGGACGCUGGUGUGGUUGUGUAAUAAUCCACUGCGGCCUGAGCAUCCUCUGUGGUUGCCAUUUCCAACAGAGGAUUGAGCAUCA
B21: 59350742_59359075_1706_CDS_ENSG00000157450_ENST00000557998|human|control|control (ssRNA)
RNA: GGGAGUUCUACAGUCCGACGAUCGUUCUGUGACGACCCUCCACAUGGUGAGUGCUGGGGACAGCAGGAAGGUAACCUUGGCAUUGCAGGAGGGCCAGUUUCCGUUACAGCACUAGAUGUAGUUCUCCUUGAGUCAUCUCCUAUCAACAGAGGAUUGAGCAUCA
B22: chr13:100518589:100518590:+_ENSG00000125246_ENST00000339105|hu_mus|FALSE|FALSE (ssRNA)
RNA: GGGAGUUCUACAGUCCGACGAUCUUCCCUUGACUGUCUGAGAAGUCCGUCUUCAUCUCGGAAGUCAAUGUACACAAGAUCUAUGGCUUGUAGGCCAAAGGCUUUUGCCGUGACAACAACCUUCUGCCGGGCAUAGAGGAUGUCCAACAGAGGAUUGAGCAUCA

biological target: T1, UNK ZnF1-3 (human, UniProt Q9C0B0 31-174); test: nsRBNS (natural sequence RNA bind-n-seq); RBNS binding buffer (assumed for nsRBNS): 25 mM Tris pH 7.5, 150 mM KCl, 3 mM MgCl2, 0.01% Triton X-100, 500 ug/ml BSA, 20 U/ml SUPERase-In, 4 C; UNK is unkempt and MSI1 is Musashi-1; names of the RNAs are library labels; protein concentration not given here; high values mean tight binding
T1 sequence: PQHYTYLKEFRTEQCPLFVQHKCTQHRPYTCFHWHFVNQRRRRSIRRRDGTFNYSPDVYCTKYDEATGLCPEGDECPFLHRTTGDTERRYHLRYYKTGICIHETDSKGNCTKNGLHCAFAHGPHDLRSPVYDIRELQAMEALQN

Question: B1 was tested. Which binding signal did it give?
Answer: 1.07 enrichment R

Question: Which binding signal does the source give for B2 here?
Answer: 0.654 enrichment R

Question: With B3 as the binder, how does the binding signal read?
Answer: 1.23 enrichment R

Question: Which binding signal does the source give for B4 here?
Answer: 1.47 enrichment R

Question: B5 was tested. Which binding signal did it give?
Answer: 0.849 enrichment R

Question: How did the binding signal turn out when B6 was run?
Answer: 1.58 enrichment R

Question: Which binding signal does the source give for B7 here?
Answer: 1.16 enrichment R

Question: B8 was tested. Which binding signal did it give?
Answer: 1.33 enrichment R

Question: How did the binding signal turn out when B9 was run?
Answer: 11 enrichment R

Question: For B10, which binding signal is on record?
Answer: 0.683 enrichment R

Question: Which binding signal does the source give for B11 here?
Answer: 0.632 enrichment R

Question: With B12 as the binder, how does the binding signal read?
Answer: 4.19 enrichment R

Question: Which binding signal does the source give for B13 here?
Answer: 1.42 enrichment R

Question: Which binding signal does the source give for B14 here?
Answer: 0.887 enrichment R

Question: B15 was tested. Which binding signal did it give?
Answer: 0.827 enrichment R

Question: With B16 as the binder, how does the binding signal read?
Answer: 5.58 enrichment R

Question: Which binding signal does the source give for B17 here?
Answer: 0.604 enrichment R

Question: Which binding signal does the source give for B18 here?
Answer: 5.65 enrichment R

Question: For B19, which binding signal is on record?
Answer: 0.703 enrichment R

Question: For B20, which binding signal is on record?
Answer: 0.487 enrichment R

Question: How did the binding signal turn out when B21 was run?
Answer: 0.898 enrichment R

Question: How did the binding signal turn out when B22 was run?
Answer: 0.641 enrichment R
